Values joined by “and” are separate entries in the source; they are usually repeats but may differ in a detail not shown here. Equal entries are not always repeated. About 5,700 (36%) of roughly 16,000 compounds were called active. Not shown: some 24% with an inconclusive outcome. Calls follow the shape of the dose curve; as a rule, active = well fitted curve in the direction sought with a large enough effect; inconclusive = small, poorly fitted or top-dose-only effect, or effect the other way; inactive = no such curve, though single readings can be large or run the other way. Some of the results follow.
% is scaled to controls: 0 for no effect and ±100 for the full control effect.

For this assay, the target named is Cytochrome P450 1A2 (Homo sapiens) (UniProt P05177). The assay can be described thus: Cytochrome panel assay with activity outcomes. The following applies: recombinant CYP, pro-luciferin dealkylation, luminescence, p450-cyp1a2; series mostly up to 57.1 µM; activity, negative = inhibition: at the top concentration.
Sequence of Cytochrome P450 1A2 (Homo sapiens) (P05177 whole entry, looked up): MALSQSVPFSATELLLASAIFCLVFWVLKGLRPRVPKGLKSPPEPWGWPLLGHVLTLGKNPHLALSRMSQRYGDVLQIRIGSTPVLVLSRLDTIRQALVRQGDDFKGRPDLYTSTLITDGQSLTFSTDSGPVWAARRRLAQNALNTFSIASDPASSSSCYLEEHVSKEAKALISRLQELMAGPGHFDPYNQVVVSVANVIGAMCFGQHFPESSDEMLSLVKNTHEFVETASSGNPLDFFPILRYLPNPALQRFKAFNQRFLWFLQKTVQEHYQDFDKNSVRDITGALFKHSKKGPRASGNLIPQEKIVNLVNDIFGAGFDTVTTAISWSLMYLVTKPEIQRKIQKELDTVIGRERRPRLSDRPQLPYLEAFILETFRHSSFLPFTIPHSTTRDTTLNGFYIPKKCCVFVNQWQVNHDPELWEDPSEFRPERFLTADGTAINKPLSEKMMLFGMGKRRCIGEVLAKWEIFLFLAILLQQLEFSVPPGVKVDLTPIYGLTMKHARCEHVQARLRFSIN
The AC50 is the concentration at which the activity in the assay is half-maximal. Regarding `COc1ccc(-n2c(=O)c(-c3cccc(C#N)c3)nc3cnc(N4CCNCC4)nc32)cc1`, the half-maximal activity concentration (AC50) is 15.8 µM (active).

`CCc1cccc2c3c([nH]c12)[C@@](CC)(CC(=O)O)OCC3`: the activity, negative = inhibition is -10.3% [at 25.6 µM] (inactive).

`CCCSc1cc(N2CCCC2)nc(-c2ccccc2)n1`: the AC50 was 0.631 µM (active).

For `O=C(CSc1nnc(SCc2cccc3ccccc23)s1)c1ccc2c(c1)OCO2`, the half-maximal activity concentration (AC50) is 2.24 µM (active).

Regarding `CC(=O)c1ccc(NC(=O)C2(c3ccccc3)CCOCC2)cc1`, the “activity, negative = inhibition” value is -7.53% (inactive).

As for `COc1cccc(NC(=O)C2c3cc(OC)c(OC)cc3C(=O)N(C)C2c2cccnc2)c1` (stereo unspecified), the “activity, negative = inhibition” value was -4.27% (inactive).

Consider `CCOc1c(OC(C)=O)ccc(/C=C2\N=C(SCC)SC2=O)c1[N+](=O)[O-]`, for which the AC50 is 0.631 µM (active).

Regarding `O=C(N/N=C/c1cc([N+](=O)[O-])ccc1N1CCNCC1)c1ccc([N+](=O)[O-])cc1`, the “activity, negative = inhibition” value is -24.1% (inactive).

For `CCS(=O)(=O)N1CCC(C(=O)NCc2ccco2)CC1`, the “activity, negative = inhibition” value was 17% (inactive).

Take `COc1cccc([C@H]2Oc3ccc(OC)cc3/C(=N\O[C@@H](C)c3cn([C@H](CO)Cc4ccccc4)nn3)[C@@H]2O)c1`: the activity, negative = inhibition was -7.2% [at 11.4 µM] (inactive) and -11.9% [at 11.4 µM] (inactive).

For the molecule `CN1CCN(c2nc3c(c(=O)n(C)c(=O)n3C)n2C)CC1`, the activity, negative = inhibition is -16.8% [at 2.29 µM] (inactive).

Consider `CCOc1ccc(-n2cc(C(=O)NCc3ccco3)c3cc(OC)c(OC)cc3c2=O)cc1`, for which the “activity, negative = inhibition” value is -10.7% (inactive).

For the molecule `CC(=O)N1CCC2(CCCN(C(=O)Nc3cccc(F)c3)C2)CC1`, the “activity, negative = inhibition” value was -8.44% (inactive).

Regarding `FC(F)(F)c1nnc(-c2ccccc2)nc1Sc1ccccc1`, the AC50 is 1.41 µM (active).

As to `O=c1c(O)c(-c2cc(O)c(O)c(O)c2)oc2cc(O)cc(O)c12`, the AC50 is 5.01 µM (active).

`CS(=O)c1ccc(-c2nc(-c3ccc(F)cc3)c(-c3ccncc3)[nH]2)cc1` (stereo unspecified): the AC50 is 0.631 µM (active).

For the molecule `CSc1nncc(-c2ccc(F)c(F)c2)n1`, the AC50 was 3.55 µM (active).

`COc1ccc(C(=O)NCC(=O)OCc2cccc(Br)c2)cc1`: the AC50 was 6.31 µM (active).

`CN(C)CCOC(=O)C1(c2ccccc2)CCOCC1`: the “activity, negative = inhibition” value is 5.6% (inactive).

On to `Cc1ccc(NC(=S)N2CCN(C(=O)C3CCCO3)CC2)c(C)c1` (stereo unspecified), for which the “activity, negative = inhibition” value is -2.91% (inactive).

Consider `CN(Cc1ccco1)c1ncnc2ccc(-c3cccc(NS(C)(=O)=O)c3)cc12`, for which the AC50 was 0.398 µM (active).

In the case of `CCN1C(=O)C(CC(=O)Nc2ccc(OC)cc2)N(Cc2cccnc2)C1=S` (stereo unspecified), the “activity, negative = inhibition” value is -12.1% (inactive).

In the case of `O=C(c1ccco1)N1CCC2(CC1)CCN(c1cccc(-c3ccccc3)c1)CC2`, the AC50 was 15.8 µM (active).

For the molecule `O=C(O)C1C2CCC(C2)C1C(=O)NCc1ccco1` (stereo unspecified), the “activity, negative = inhibition” value was 9.79% (inactive).

As for `Cc1nc2ccc(NC(=O)Nc3ccnc4cccnc34)cc2o1`, the AC50 was 1 µM (active).

With `Cc1ccc(C(C(=O)NCc2ccco2)N(C(=O)CNC(=O)c2cccs2)c2ccc(C)cc2)cc1` (stereo unspecified), the “activity, negative = inhibition” value was -2.44% (inactive).

For the molecule `COc1ccc2[nH]cc(CCNc3nc(-c4ccccc4OC)nc4ccccc34)c2c1`, the AC50 was 6.31 µM (active).

For `C/C(CC(=O)NCc1ccco1)=N\NC(=O)Cc1ccccc1`, the “activity, negative = inhibition” value is -4.02% (inactive).

Take `O=S(=O)(NCc1cc(-c2ccc(Cl)cc2)no1)c1ccc(Cl)cc1`: the concentration at half-maximal activity (AC50) was 8.91 µM (active).

For `CN(C)CC(CN(C)C)c1ccccn1`, the activity, negative = inhibition was -16.5% [at 11.4 µM] (inactive).

On to `CCN(Cc1ccncc1)C(=O)[C@@H](CO)c1ccccc1`, for which the AC50 is 15.8 µM (active).

Consider `Cc1nc(C(=O)Nc2ccc(Cl)cc2Cl)nn1-c1cc(OC(C)C)c(Cl)cc1Cl`, for which the “activity, negative = inhibition” value is -4.26% (inactive).

As for `c1csc(CNc2ncncc2-c2ccoc2)c1`, the AC50 is 2 µM (active).

Regarding `N[C@@](CC(=O)O)(Cc1ccccc1)C(=O)O`, the activity, negative = inhibition was -13.4% [at 2.29 µM] (inactive).

For the molecule `COc1ccc2[nH]cc(CCNc3ncncc3-c3ccccc3Cl)c2c1`, the AC50 was 0.631 µM (active).

Consider `COc1ccc(CNc2nc(-c3cccc(C#N)c3)nc3ccccc23)c(OC)c1`, for which the AC50 was 2.51 µM (active).

Take `CCOC(=O)N/N=C/c1ccccc1F`: the AC50 is 6.31 µM (active).

As to `COc1ccc(NC(=O)C(=O)NNC(=O)c2cccs2)c(OC)c1`, the “activity, negative = inhibition” value is -10.5% (inactive).

In the case of `CCCc1cc2c(n1Cc1cc(F)cc(F)c1)C(C)C1CN(C(=O)c3ccccc3)C(C)(C(=O)OC)C21` (stereo unspecified), the “activity, negative = inhibition” value was -19.9% (inactive).

On to `C=CCNC(=O)/C(=C\C=C\c1ccccc1)NC(=O)c1ccc(OCCCC)cc1`, for which the “activity, negative = inhibition” value is -2.51% (inactive).

As for `CCCN1CCN(CCCNC(=O)Cn2nc(-c3ccc(C)cc3)ccc2=O)CC1`, the “activity, negative = inhibition” value is 1.86% (inactive).

In the case of `CN(C)c1ncc2nc(-c3ccc(Cl)cc3)c(=O)n(Cc3cccs3)c2n1`, the AC50 was 1.58 µM (active).

Consider `COc1cc(/C=C(/C#N)c2nc3ccccc3[nH]2)ccc1OCC(=O)Nc1ccccc1C`, for which the “activity, negative = inhibition” value is 2.56% (inactive).

For `Nc1ccccc1CCCC(=O)O`, the activity, negative = inhibition is 4.62% [at 11.4 µM] (inactive).

In the case of `Cc1ccc(OCC(=O)NNC(=O)CCC(=O)NCc2ccccc2)cc1`, the “activity, negative = inhibition” value is -22.3% (inactive).

Turning to `Cc1sc2nc(SCC(=O)C(C)(C)C)n(Cc3ccco3)c(=O)c2c1C`, the AC50 is 0.891 µM (active).

As to `Cc1cc(C)cc(Oc2nn[nH]n2)c1`, the “activity, negative = inhibition” value was -0.21% (inactive).

In the case of `CCCCNC(=O)CSc1nc2cc(OC)c(OC)cc2c(=O)n1Cc1ccc(OC)cc1`, the “activity, negative = inhibition” value was -11.3% (inactive).

For the molecule `COc1ccc(S(=O)(=O)N(C)CC(=O)NCc2ccco2)cc1`, the “activity, negative = inhibition” value is -0.209% (inactive).

As for `c1ccc(Nc2nc(-c3ccc4c(c3)OCO4)nc3ccccc23)cc1`, the AC50 was 1.26 µM (active).

Consider `CCCCOc1ccccc1C1CC(=O)NC2=C1C(=O)CCC2` (stereo unspecified), for which the “activity, negative = inhibition” value is -21.7% (inactive).

These data come from PubChem BioAssay AID1851 (National Center for Advancing Translational Sciences (NCATS), 2009).
